Assay outcomes: PubChem, National Center for Advancing Translational Sciences (NCATS)
Hits are enriched below; roughly 13% of the tested compounds scored in any of these assays.
HCV inhibitor: HCV inhibition. Huh7.5.1 HCVcc-Cre infection, luciferase reporter, 44 h. Potency, µM (doses to about 41.8 µM), inactives show at the top dose activity change, negative = inhibition, actives largely listed as inhibitors. AID 651820. 3.4% of 340,000 active; active = well fitted inhibition curve with a large enough effect; inconclusive = small, poorly fitted or top-dose-only effect, or another doubt; inactive = no such curve, though single readings can be large or run the other way; also: potency is read from the fitted curve at half-maximal effect; % is scaled to controls: 0 for no effect and ±100 for the full control effect
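Seed cells (1,000/well) for 4 h; treat with compound and infect with HCVcc-Cre, moi about 0.5. Incubate 44 h, then detect luciferase activity.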
Marburg entry inh: Marburg virus entry inhibition; 1.8% of 300,000 active; Potency, µM (top dose mostly 37.8 µM), for the others: top-dose activity change, negative = inhibition, usual class: inhibitors; AID 540276; Marburg virus pseudotyped entry inhibition, cell reporter; calls by dose curve; tested in HEK293 cells; also: potency is read from the fitted curve at half-maximal effect; % is scaled to controls: 0 for no effect and ±100 for the full control effect
Shiga toxin inh: Shiga toxin inhibition. Vero cells, Shiga toxin protein synthesis inhibition reporter. 9.2% of 290,000 active. inhibition, % at 38.7 µM; in the data active = inhibition mostly above about 28%, no sharp cut-off; inactive = mostly below about 43%; also: 0% is about no effect
LASV entry inh: Lassa virus entry inhibition | Potency, µM (series often up to 37.9 µM), inactives show at the highest dose activity change, negative = inhibition, usual class: inhibitors | Lassa virus pseudotype entry inhibition, cell reporter | 1.2% of 300,000 active; calls by dose curve; tested in HEK293 cells; also: potency is read from the fitted curve at half-maximal effect; % is scaled to controls: 0 for no effect and ±100 for the full control effect; nearly all actives have a fitted effect of over 50% in size
FMDV antiviral: antivirals against foot and mouth disease virus. FMDV antiviral cell-based qHTS. AID 1159524. 1.2% of 410,000 active. Potency, µM (doses to about 57.9 µM), without a hit: top-dose activity change, negative = inhibition, actives largely listed as inhibitors; calls by dose curve; tested in HEK293T cells; also: read-out not given here; potency is read from the fitted curve at half-maximal effect; % is scaled to controls: 0 for no effect and ±100 for the full control effect; nearly all actives have a fitted effect of over 45% in size
CHX counter: affects cycloheximide protein synthesis inhibition readout, counter-screen; cell reporter, cycloheximide protein synthesis inhibition counterscreen; max response, %; 12% of 300,000 active; AID 2314; in the data active = max response mostly above about 13%, no sharp cut-off; inactive = mostly below about 14%; also: read at 38.3 µM for the half of the compounds with a filed dose; 0% is about no effect
Numbers without * were called inactive; i = inactive; ? = inconclusive; . = no result shown; [ ] = dose if it differs, or a comment.

SMILES | HCV inhibitor | Marburg entry inh | Shiga toxin inh | LASV entry inh | FMDV antiviral | CHX counter
CC(=O)NN1C(=O)c2ccccc2NC1c1ccccn1 (stereo unspecified) | 18% | 0% | -12 | ? | 9% | 5
CC1=C(C(=O)N(C(C)C)C(C)C)CC(CC(=O)NCCCCc2ccccc2)C(=O)N1CCCN1CCCC1=O (stereo unspecified) | . | . | . | . | -17% | .
COc1cc(OC)cc(C(=O)NCC(=O)OCc2nc3ccccc3s2)c1 | 21% | ? | 113* | 22% | 49% | 36*
O=C(NNC(=O)c1cccnc1)Nc1cccc2ccccc12 | 6% | 5% | -4 | 2% | -6% | 8
CC(=O)N(/N=C1\Sc2ccccc2C1=O)c1ccccc1 | -21% | ? | 37* | ? | 22% | 40*
CCOC(=O)Cn1c(=O)c(-c2cc(Br)ccc2N)nc2ccccc21 | -15% | . | -5 | . | -4% | -2
Fc1ccccc1-c1nc(-c2ccc(Br)o2)no1 | ? | . | 85* | . | -24% | 57*
Cn1c(=O)c(C(=O)Nc2cnccn2)c(O)c2ccccc21 | . | . | 27 | . | . | 18
CCCN(Cc1nnc(-c2ccccc2Cl)o1)C(=O)c1cc(S(=O)(=O)N2CCOCC2)ccc1F | ? | -17% | . | -12% | -18% | .
Cn1nc([N+](=O)[O-])c(C(C#N)c2ccccn2)c(Cl)c1=O (stereo unspecified) | ? | . | 13 | . | 32µM* | 2
CC1=NN(c2ccccc2)C(=O)/C1=C/C=C/c1ccccc1 | 12% | ? | 10 | -21% | 35µM* | -1
O=C(NCCC1CCCC1)c1cccs1 | -8% | . | 45* | . | 61% | 40*
Cc1cc(C)nc(NC(=O)c2ccc([N+](=O)[O-])o2)n1 | -1% | -2% | 13 | 9% | -1% | 7
C#C[C@]1(O)CC[C@H]2[C@@H]3CCC4=Cc5oncc5C[C@]4(C)[C@H]3CC[C@@]21C | 7% | . | . | . | 40µM* | .
CC1CCc2sc(C(=O)Nc3ccc(C(N)=O)cc3)cc2C1 (stereo unspecified) | ? | 20%[46.1 µM] | 23 | 9% | 24% | 32*
CS(=O)(=O)c1ccc(S(=O)CC(=O)OCc2ccccc2)c([N+](=O)[O-])c1 (stereo unspecified) | ? | ? | 17 | ? | 8.9µM* | 11*
CN1CCN(C2=C(Cl)C(=O)N(c3cccc(Cl)c3)C2=O)CC1 | ? | ? | 6 | 0% | 56% | 9
Nc1ccccc1C(=O)OCC(=O)Nc1ccc(Br)cc1F | 2% | 2% | 93 | -10% | 32% | 21*
COc1cccc(Nc2ncc(C#N)c(N)n2)c1 | -2% | ? | 81* | -10%[46.1 µM] | 27% | 39*
O=C(CN1CCN(C(=O)c2ccco2)CC1)Nc1c2c(nc3c1CCC3)CCCC2 | 4% | -6%[46.1 µM] | -5 | -6% | 0% | 1
Cc1nn(C)cc1CNC(=O)Nc1cccc(Cl)c1 | 3% | 13% | 90* | 24% | 51% | 67*
Cc1ccc2[nH]c(O)c(N=Nc3ccc(S(N)(=O)=O)cc3)c2c1 | . | . | . | 4µM* | . | .
COc1ccc(NC(=O)COc2ccc(/C=N/n3c(C)nnc3C)cc2OC)cc1 | 6% | 25% | 25 | -3% | 29% | 20
Cn1cc(C(=O)NS(=O)(=O)Nc2ccc(Br)cn2)c2ccccc21 | 2% | ? | 22* | ? | 32% | 26*
O=C(NC(=O)c1csnn1)Nc1ccccc1Cl | 8% | . | 22 | . | 22% | 34*
SMILES | HCV inhibitor | Marburg entry inh | Shiga toxin inh | LASV entry inh | FMDV antiviral | CHX counter
CCOc1ccccc1Nc1cc(C)nc2ccccc12 | . | . | . | . | -19% | .
COCCOC(=O)c1[nH]c2c(c1C)C(=O)CC(c1cc(OC)c(OC)c(OC)c1)C2 (stereo unspecified) | 13µM* | 10µM* | 33 | ? | ? | -2
CSc1ccc(/C=N/NC(=O)c2cccs2)cc1 | 0% | ? | 66* | ? | 0% | 52*
Cc1nnc2c(N(C)S(=O)(=O)c3ccccc3)nc3ccccc3n12 | -1% | 11%[46.1 µM] | 1 | 21%[46.1 µM] | 37% | -7
Cn1ccnc1CN1CCN(C(=O)c2cc(COc3ccc(F)c(F)c3)on2)CC1 | 3% | ? | -13 | 2% | -8% | 15
O=C(NCCCN1CCOCC1)c1cc2c([nH]c3ccccc32)c(-c2cccc(Br)c2)n1 | ? | . | -3 | . | ? | -1
CC(=C/c1ccccc1)/C=N/NC(=O)c1ccc2nc[nH]c2c1 | -14% | ? | 51* | ? | 29% | 17*
Cc1cccc(C(=O)NCc2nc(-c3cccc(NC(=O)c4ccoc4C)c3)oc2C)n1 | . | . | . | . | -19% | .
COc1cccc(CNC(=O)C(=O)Nc2c3c(nn2-c2ccccc2)CSC3)c1 | . | . | . | 1%[46.1 µM] | -11% | .
COc1cccc(/C=C2\SC(=S)N(CCC(=O)NCCc3ccc(O)cc3)C2=O)c1 | ? | ? | 16 | ? | 0% | 9
COc1ccc(Cl)cc1-c1ccc(C(=O)O)o1 | . | . | i | . | . | 4
CCn1c(CCl)nc2cc(S(=O)(=O)N3CCOCC3)ccc21 | ? | -14% | . | ? | 28µM* | .
O=C1C2C(c3ccccc3)C=CC(c3ccccc3)C2C(=O)N1CCCO (stereo unspecified) | 6% | 1% | -28 | 1% | 32µM* | -9
COc1cc(C2C=C(Nc3ccccc3)C(=O)N2c2ccccc2)ccc1O (stereo unspecified) | ? | 11% | 57* | ? | ? | 37*
COc1ccc(-n2c(C)cc(C3=NNC(=NC4CC4)SC3)c2C)cc1 | ? | ? | 85* | ? | -37% | 40*
CCOc1cc(/C=C2/C(=N)N3C(=NC2=O)SN=C3S(=O)(=O)CC)ccc1OC(=O)c1ccco1 | 9% | . | 12 | . | 0% | -2
CCOCCOC(=O)c1ccc(NC(=O)C2COc3ccccc3O2)cc1 (stereo unspecified) | 0% | . | 38 | . | 12% | 22*
CC(OC(=O)[C@H](C)NC(=O)c1ccccc1Cl)C(=O)NCc1ccc2c(c1)OCO2 (stereo partly specified) | -29% | 11% | . | 0% | 1% | .
CCC(C)NC(=O)CSc1nc2ccccc2c(=O)n1CCCN1CCCCC1 (stereo unspecified) | 9% | . | -5 | . | -15% | -2
N#C/C(=C\c1ccc[nH]1)C(=O)Nc1ccccc1F | 3% | ? | 74* | 24%[46.1 µM] | 19% | 34*
Cc1ccc(-c2ccnc3c(Cl)c(C)nn23)cc1 | -9% | -1%[46.1 µM] | -5 | -20%[46.1 µM] | -16% | -3
CCOCC(=O)Nc1c(C(=O)OCC)oc2ccccc12 | -6% | 1% | -15 | 2% | -11% | -2
